Assay outcomes: PubChem, several laboratories
KLK7 zymogen act: activates the human kallikrein-7 zymogen | purified proKLK7, EDANS-DABCYL substrate fluorescence; 100% is mature enzyme control, 0% vehicle | activation, % at 7 µM | 0.9% of 370,000 active | AID 652039;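 active means activation above the mean of all tested compounds plus 3 SD, computed per campaign excluding outliers beyond control limits, cut at about 13% in these data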
Target sequence (P49862 whole entry, looked up): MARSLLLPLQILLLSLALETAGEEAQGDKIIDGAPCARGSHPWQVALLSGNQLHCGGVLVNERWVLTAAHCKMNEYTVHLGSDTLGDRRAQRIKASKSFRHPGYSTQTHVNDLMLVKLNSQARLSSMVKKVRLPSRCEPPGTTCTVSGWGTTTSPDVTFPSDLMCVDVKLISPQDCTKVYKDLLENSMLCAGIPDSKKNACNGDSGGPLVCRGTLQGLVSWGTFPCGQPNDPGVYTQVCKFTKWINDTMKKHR
FAS TE block: inhibitors of human fatty acid synthase thioesterase domain. P49327. recombinant FAS-TE, OMFH fluorogenic substrate, fluorescence endpoint. inhibition, % at 15 µM. 0.67% of 360,000 active. AID 602261;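 active means compounds whose normalised, plate-corrected inhibition of enzyme fluorescence in the single-dose primary screen is 50% or more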;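 further: 0% = DMSO with enzyme and 100% = substrate without enzyme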
GAA850 FXN act: activators of GAA850 frataxin (FXN) promoter; HEK293 lucGAA850 FXN promoter luciferase reporter, 24 h; percent of 10 µM SAHA response; activation, % at 6 µM; 0.56% of 360,000 active;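 active means activation above the average of all compounds screened plus 3 SD, cutoff fixed separately per campaign, cut at about 7.5% in these data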;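 further: 0% = DMSO wells and 100% = 10 µM SAHA wells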
SMARCA2 activ: SMARCA2 function activation, primary screen; 1% of 370,000 active; activation, % at 9.1 µM; MG213 cells, MMTV-luciferase reporter, dexamethasone, overnight; in the data active means activation above about 7.8%;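 further: 0% = vehicle wells and 100% = reference activator wells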
proKLK7 act conf: confirmation of human kallikrein-7 zymogen activators; shares compounds with KLK7 zymogen act; purified proKLK7, EDANS-DABCYL substrate fluorescence; scaled: vehicle 0, mature enzyme 100; activation, % at 7 µM; 68% of 3,200 active; AID 686949;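 active means activation, as change over the incubation, above the mean of all tested compounds plus 3 SD, cut at about 13% in these data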
EDANS-DABCYL int: counter-screen for kallikrein-7 activators: EDANS-DABCYL optical interference; shares compounds with KLK7 zymogen act; EDANS-DABCYL substrate fluorescence interference, no enzyme, 4 h; solvent 0%, active enzyme control 100%; activation, % at 7 µM; 80% of 3,200 active; AID 686952;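 active means activation above the all-compound mean plus 3 SD, ignoring values outside control-based bounds, cut at about 4.8% in these data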;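 further: value is the 4 h activation minus the activation read at time zero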
* = called active by the depositor; x = no result given. Sampled rows, rich in hits. Any-hit rate of the full collection: about 2.9%.

SMILES	KLK7 zymogen act	FAS TE block	GAA850 FXN act	SMARCA2 activ	proKLK7 act conf	EDANS-DABCYL int
COc1ccc2cc3cc(C(=O)NCc4ccccn4)oc3nc2c1	42*	0	0	-3	-18	-4
CN(C)c1nnnn1-c1ccccc1Oc1ncc(C(F)(F)F)cc1Cl	1	-6	3	2	x	x
CCC1(C)NC(=O)N(CC(=O)N2CCC(Cc3ccccc3)CC2)C1=O (centres undefined)	0	-5	0	1	x	x
CN(C)c1ccc(Cc2ccc(N(C)C)cc2)cc1	0	29	-1	-1	x	x
N#C/C(=C\c1ccc(Sc2nc3ccccc3[nH]2)o1)c1ccccc1	-1	5	-1	-3	x	x
COc1ccccc1C(=O)Oc1ccc2c(c1)O/C(=C\c1ccncc1)C2=O	15*	-13	1	1	36*	38*
Cc1cc(N2CCN(C)CC2)nc2ccc(NC(=S)N3CCN(c4ccc(Cl)cc4)CC3)cc12	15*	-3	1	-1	2	3
C[C@@]12C(=O)N(c3cccc(Cl)c3)C(=O)N1[C@@H]1c3ccccc3OC[C@@H]1[C@H]2c1ccccc1	0	20	-1	0	x	x
CC(C)(C)c1cc(NCCCn2ccnc2)n2ncc(-c3ccc(Cl)cc3)c2n1	-1	17	-1	4	x	x
C=C(C)COc1cc2oc(=O)c(CC(=O)N3C[C@H]4C[C@@H](C3)c3cccc(=O)n3C4)c(C)c2cc1Cl	16*	-3	-1	4	24*	25*
Cc1cccc(-c2nnc(SCC(=O)Nc3ccc(-c4nc5ccc(C)cc5s4)cc3)n2Cc2ccco2)c1	68*	x	x	-5	62*	92*
O=C(CCC1CCCC1)Nc1ccc(OCC(=O)N2CCOCC2)cc1	0	-10	2	-3	x	x
COc1ccc(N2C(=O)NC(NS(=O)(=O)c3ccccc3)(C(F)(F)F)C2=O)cc1 (centres undefined)	0	-6	1	-1	x	x
CC1(C)CC(=O)C2=C(C1)OC(N)=C(C#N)C2c1ccccc1[N+](=O)[O-] (centres undefined)	17*	-7	2	-4	12	13*
O=C(CNC1CCCCC1)Nc1cccc([N+](=O)[O-])c1	0	12	1	-3	x	x
CC[C@]12c3[nH]c4cc(-c5ccco5)ccc4c3CCN1C(=O)[C@@H](CC(=O)NCCCOC)C[C@@H]2C(=O)N1CCN(C(=O)C2CC2)CC1	89*	-7	2	-4	81*	94*
O=C(NC(Cc1ccccc1)C(=O)O)/C(=C\c1cccc([N+](=O)[O-])c1)NC(=O)c1ccco1 (centres undefined)	-1	8	2	0	x	x
CC1CCCCN1C(=O)c1cc(-c2ccc(Cl)c(Cl)c2)on1 (centres undefined)	0	31	6	2	x	x
COC(=O)c1ccc(NC(=S)NNC(=O)c2ccccc2)cc1	0	-1	0	1	x	x
Cc1ccc(C)n1-c1nccc(-c2ccco2)n1	81*	-4	-1	-2	113*	127*
CCOC(=O)c1cc2c(=O)n3ccccc3nc2n(CC2CCCO2)c1=NC(C)=O (centres undefined)	80*	-5	1	-2	64*	68*
COc1ccc(OC)c(/C=N/NC(=O)c2ccncc2)c1	41*	-6	2	-2	41*	39*
CCOC(=O)C1CCc2c(ccc3ccccc23)N1CCC#N (centres undefined)	0	2	0	0	x	x
CNc1cncc(-c2cccc(C(=O)NC3CC3)c2)n1	54*	-10	4	3	47*	55*
CCOC(=O)[C@@H]1[C@H]2COc3ccccc3[C@@H]2N2C(=O)N(c3ccc(Br)cc3)C(=O)[C@@]12C	-1	11	x	0	x	x
SMILES	KLK7 zymogen act	FAS TE block	GAA850 FXN act	SMARCA2 activ	proKLK7 act conf	EDANS-DABCYL int
COc1ccc(CCNC(=O)[C@H](CC(C)C)NC(=O)N2CCn3c2nc2ccccc23)cc1OC	0	0	-1	-2	x	x
COc1cc2c(cc1OC)C(=O)CC(C)S2 (centres undefined)	14*	-5	2	0	32*	26*
CCOc1ccccc1N1CC(C(=O)Nc2ccc(S(=O)(=O)N3CCCCC3)cc2)CC1=O (centres undefined)	0	-4	0	-1	x	x
COCCNC(=S)NCCCNc1nc2cc3c(cc2cc1C#N)OCO3	25*	-7	2	1	14*	19*
Cc1cc(C)nc(SCc2ccc(C(=O)N/N=C/C3CCCCC3)cc2)n1	-1	-5	3	1	x	x
Cc1ccccc1NC(=O)c1c(F)c(F)c(F)c(F)c1F	0	-5	-1	0	x	x
COc1ccccc1-c1c(C)oc2c(CN3CCOCC3)c(O)ccc2c1=O	66*	-4	2	-1	69*	79*
Cc1ccc(-c2c(C(=O)N/N=C/c3ccc4c(c3)OCO4)nnn2-c2nonc2N)cc1	195*	15	-2	-4	71*	75*
CC(=O)N(/N=C1/C(=O)Nc2ccccc21)c1ccccc1	0	14	5	1	x	x
COC(=O)COc1ccc(S(=O)(=O)N2CCN(c3ccc(OC)cc3)CC2)cc1	0	11	-1	2	x	x
CNc1cncc(-c2ccc(C)cc2)n1	30*	-2	5	5	41*	41*
CC1(C)CC(=O)C2=C(C1)N(CCN1CCOCC1)C1=C(C(=O)CC(C)(C)C1)C2c1ccc(Cl)cc1	-5	-3	5	-5	x	x
CNc1ccccc1C(=O)OCC(=O)N(CCOC)c1c(N)n(CC(C)C)c(=O)[nH]c1=O	20*	-6	-2	0	18*	16*
O=C(NCCCO)c1cc2c(cn1)[nH]c1ccccc12	14*	-5	0	-1	5	7.6*
COc1ccccc1Oc1c(C)oc2cc(OC(=O)c3ccco3)ccc2c1=O	131*	10	2	-1	785*	792*
Clc1ccc(OCCN2CCCCC2)cc1Cl	-1	-8	1	-1	x	x
Cc1ccc(C(=O)NCCN2CCCC2)cc1	0	-6	-1	-2	x	x
Cc1ccc(NC(=O)COc2ccc(CCO)cc2-n2nc3ccccc3n2)cc1C	0	14	4	-4	x	x
COc1ccc(CCn2c(=N)c(C(=O)NCC3CCCO3)cc3c(=O)n4ccccc4nc32)cc1OC (centres undefined)	-1	-12	0	4	x	x
COc1ccc(CN(C(=O)c2ccccc2OC)C2CCS(=O)(=O)C2)cc1 (centres undefined)	0	-9	0	-2	x	x
O=C1CC(c2ccco2)CC(O)=C1C=NCCO (centres undefined)	1	-4	-1	-2	x	x
Cc1ccc2nc3nc(NCC4CCCO4)c(C(=O)NC4CCCC4)cc3c(=O)n2c1 (centres undefined)	24*	-5	-3	1	-3	-11
CC(=O)c1ccc(Sc2ccccc2N)c([N+](=O)[O-])c1	15*	27	2	2	7	3
